Screens: PubChem, several laboratories
Compounds with a hit are over-represented: about 32% of the library has one in this group of screens.
PostGolgi yeast – growth inhibition of a yeast mutant, post-Golgi transport screen. post-Golgi transport phenotypic cell assay. inhibition, % at 10 µM. 98,000 compounds, 0.9% hits. AID 739;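 also: yeast cells grown in 1536-well plates; yeast grown about 18 h at 30C before absorbance read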
CYP2C9 inh – inhibitors of human CYP2C9 | P11712 | CYP2C9 Supersomes, luciferin-H conversion, luminescence | inhibition, % at 5 µM | 96,000 compounds, 20% hits | AID 777;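 active = blocking of liver enzyme CYP2C9 beyond about 50% at 5 µM, limit read from the data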
PostGolgi ctrl – inhibits growth of the yeast control strain | efflux-deficient yeast background strain, growth absorbance A615, 16 h | inhibition, % at 10 µM | 98,000 compounds, 5% hits
CYP2C19 activ – cytochrome P450 2C19 (human) activation; P33261; recombinant CYP2C19, luciferin-H EGE luminescence; active compounds read high; 0 = fully inhibited enzyme, 1 = untreated enzyme; activation factor at 5 µM; 96,000 tested, under 10 active; AID 1025;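 active = activation factor of at least 2 at 5 µM in the primary screen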;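 also: 0 = wells with 2.5 mM tranylcypromine and 1 = vehicle-only wells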
Target sequence (P33261 whole entry, looked up): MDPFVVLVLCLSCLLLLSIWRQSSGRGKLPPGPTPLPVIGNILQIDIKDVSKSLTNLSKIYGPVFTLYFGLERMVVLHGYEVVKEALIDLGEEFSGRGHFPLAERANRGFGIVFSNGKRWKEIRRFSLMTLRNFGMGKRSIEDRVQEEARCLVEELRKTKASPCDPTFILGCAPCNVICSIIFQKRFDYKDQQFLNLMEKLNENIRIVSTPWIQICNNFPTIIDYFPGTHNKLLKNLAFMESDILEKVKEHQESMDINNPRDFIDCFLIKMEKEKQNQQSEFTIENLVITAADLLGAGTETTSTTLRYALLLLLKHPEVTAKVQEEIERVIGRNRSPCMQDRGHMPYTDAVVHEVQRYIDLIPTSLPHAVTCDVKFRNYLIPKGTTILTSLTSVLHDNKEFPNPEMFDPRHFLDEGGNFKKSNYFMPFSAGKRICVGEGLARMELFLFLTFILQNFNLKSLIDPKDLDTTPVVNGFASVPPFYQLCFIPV
CYP2C19 inh – inhibitors of human CYP2C19; 96,000 compounds, 21% hits; CYP2C19 Supersomes, luciferin-H EGE luminescence, 30 min; P33261; inhibition, % at 5 µM;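 active = CYP2C19 inhibition above a set limit at 5 µM in the primary screen, cut at about 50% in these data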;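 also: plate controls were negative control wells for no effect and 2.5 mM tranylcypromine positive control for full effect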
CYP2C9 act – CYP2C9 (human) activation | P11712 | recombinant CYP2C9, luciferin-H conversion, luminescence; active compounds read high; factor 1 = untreated enzyme, 0 = blocked | activation factor at 5 µM | 96,000 compounds, 1.4% hits | AID 1024;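 active = activation factor of 2 or more for CYP2C9 at a 5 µM dose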;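 also: 0 = sulfaphenazole-blocked wells and 1 = vehicle-only wells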
Starred values were filed as active, the others as inactive; ! = not active in a repeat. Rule as the data show it, unless noted: active = inhibition above about 30%; inactive = the rest.

How did CCOc1ccc(CCNS(=O)(=O)c2c(C)n[nH]c2C)cc1OCC do in these assays?
PostGolgi yeast: -9; CYP2C9 inh: 20; PostGolgi ctrl: 6; CYP2C19 activ: 0.9; CYP2C19 inh: 8; CYP2C9 act: 0.8

What do the screens show for `Cn1c(=O)cc(OCC(=O)N2CCC(N3CCCCC3)CC2)c2ccccc21`?
PostGolgi yeast: 2; CYP2C9 inh: -17; PostGolgi ctrl: 16; CYP2C19 activ: 1.2; CYP2C19 inh: -22; CYP2C9 act: 1.2

What do the screens show for `O=C(c1cccc(F)c1)N1CCN(S(=O)(=O)c2ccccc2)CC1`?
PostGolgi yeast: -3; CYP2C9 inh: -1; PostGolgi ctrl: -4; CYP2C19 activ: 0.2; CYP2C19 inh: 76*; CYP2C9 act: 1

How did Nc1c(NCCN2CCOCC2)c2ccccc2oc1=O do in these assays?
PostGolgi yeast: -7; CYP2C9 inh: -9; PostGolgi ctrl: 17; CYP2C19 activ: 0.9; CYP2C19 inh: 13; CYP2C9 act: 1.1

How did COc1ccc(CN(Cc2nc3ccccc3c(=O)[nH]2)C(=O)C(C)(C)C)cc1 do in these assays?
PostGolgi yeast: -6; CYP2C9 inh: 4; PostGolgi ctrl: -7; CYP2C19 activ: 0.7; CYP2C19 inh: 28; CYP2C9 act: 1

What do the screens show for `Cc1ccc(C)c(N2CC(=O)N(c3cc(C)ccc3C)CC2=O)c1`?
PostGolgi yeast: 3; CYP2C9 inh: -14; PostGolgi ctrl: -2; CYP2C19 activ: 1.1; CYP2C19 inh: -11; CYP2C9 act: 1.1

What do the screens show for `COc1ccc2nc(C)cc(SCC(=O)O)c2c1`?
PostGolgi yeast: 6; CYP2C9 inh: 38; PostGolgi ctrl: 7; CYP2C19 activ: 0.5; CYP2C19 inh: 50*!; CYP2C9 act: 0.6

What do the screens show for `C=CCn1c(=O)n2ncnc2c2c3c(sc21)CCCC3`?
PostGolgi yeast: 3; CYP2C9 inh: 31; PostGolgi ctrl: 5; CYP2C19 activ: 0.9; CYP2C19 inh: 13; CYP2C9 act: 0.7

How did CN(CC(=O)NCCc1ccccc1)S(=O)(=O)c1cccs1 do in these assays?
PostGolgi yeast: -2; CYP2C9 inh: 37; PostGolgi ctrl: 5; CYP2C19 activ: 0.4; CYP2C19 inh: 58*; CYP2C9 act: 0.6

What do the screens show for `CC(C1CC1)N(C(=O)c1ccccc1O)c1ccccc1` (stereo unspecified)?
PostGolgi yeast: 4; CYP2C9 inh: 41; PostGolgi ctrl: -4; CYP2C19 activ: 0.2; CYP2C19 inh: 80*; CYP2C9 act: 0.6

How did COc1ccc(N2C(=O)C3CCCN3C2c2ccccc2F)cc1 (stereo unspecified) do in these assays?
PostGolgi yeast: 4; CYP2C9 inh: 12; PostGolgi ctrl: 0; CYP2C19 activ: 0.8; CYP2C19 inh: 18; CYP2C9 act: 0.9

How did CC(C)CCOCC(=O)Nc1cccc(C(=O)O)c1 do in these assays?
PostGolgi yeast: -5; CYP2C9 inh: 2; PostGolgi ctrl: -4; CYP2C19 activ: 0.9; CYP2C19 inh: 13; CYP2C9 act: 1

How did O=C(CN(Cc1ccc(F)cc1)C(=O)CCC(=O)Nc1ccccn1)NCc1ccco1 do in these assays?
PostGolgi yeast: 7; CYP2C9 inh: 31; PostGolgi ctrl: 6; CYP2C19 activ: 0.7; CYP2C19 inh: 31; CYP2C9 act: 0.7

How did CCOC(=O)C1CCN(c2c(NCc3ccc(C(=O)NCCOC)cc3)c(=O)c2=O)CC1 do in these assays?
PostGolgi yeast: 5; CYP2C9 inh: 0; PostGolgi ctrl: -4; CYP2C19 activ: 1.1; CYP2C19 inh: -12; CYP2C9 act: 1

Results for CCOC(=O)Cn1nnnc1C(CC)N(Cc1ccccc1)Cc1cc2cc(C)ccc2[nH]c1=O (stereo unspecified) ?
PostGolgi yeast: 4; CYP2C9 inh: 54*; PostGolgi ctrl: 3; CYP2C19 activ: 0.4; CYP2C19 inh: 58*; CYP2C9 act: 0.5

How did CCCc1cc(C(=O)NCc2ccc(OC)cc2)no1 do in these assays?
PostGolgi yeast: -3; CYP2C9 inh: 19; PostGolgi ctrl: 5; CYP2C19 activ: 0.3; CYP2C19 inh: 65*; CYP2C9 act: 0.8

How did Fc1ccc(Cn2ccc(-c3cnc(-c4ccccc4)s3)n2)cc1 do in these assays?
PostGolgi yeast: -7; CYP2C9 inh: 97*; PostGolgi ctrl: 17; CYP2C19 activ: 0.1; CYP2C19 inh: 92*; CYP2C9 act: 0

Results for CSc1nnc(-c2ccccc2)n1C ?
PostGolgi yeast: 8; PostGolgi ctrl: 31*

Results for CCOc1cc(/C=N/NC(=O)COc2ccc(Cl)cc2)ccc1OS(=O)(=O)c1ccccc1 ?
PostGolgi yeast: 0; CYP2C9 inh: 37; PostGolgi ctrl: 17; CYP2C19 activ: 0.2; CYP2C19 inh: 82*; CYP2C9 act: 0.6

How did Cc1ccc(/C=N/Nc2cccc3cccnc23)c(O)c1 do in these assays?
PostGolgi yeast: 3; CYP2C9 inh: -10; PostGolgi ctrl: 15; CYP2C19 activ: 1.1; CYP2C19 inh: -6; CYP2C9 act: 1.1

How did CCN1C=C(Cc2cccs2)C2=C(C1)C(c1cccs1)C(C#N)=C(N)O2 (stereo unspecified) do in these assays?
PostGolgi yeast: 6; CYP2C9 inh: 56*; PostGolgi ctrl: 13; CYP2C19 activ: 0.7; CYP2C19 inh: 31; CYP2C9 act: 0.4

How did CC1(C)CC(=O)c2c(O)cc(OCc3ccc(Br)cc3)cc2O1 do in these assays?
PostGolgi yeast: -9; CYP2C9 inh: 85*; PostGolgi ctrl: 12; CYP2C19 activ: 0.4; CYP2C19 inh: 61*; CYP2C9 act: 0.2

Results for COC(=O)C(C)N(C(=O)c1cccc2ccccc12)c1c(C)cccc1C (stereo unspecified) ?
PostGolgi yeast: 10; CYP2C9 inh: 36; PostGolgi ctrl: 36*; CYP2C19 activ: 0.7; CYP2C19 inh: 26; CYP2C9 act: 0.6

What do the screens show for `O=C(Nc1ccc(S(=O)(=O)C(F)F)cc1)c1cccc(S(=O)(=O)N2CCOCC2)c1`?
PostGolgi yeast: 8; CYP2C9 inh: 16; PostGolgi ctrl: 1; CYP2C19 activ: 1.1; CYP2C19 inh: -5; CYP2C9 act: 0.8

What do the screens show for `O=C(CN(Cc1ccco1)S(=O)(=O)c1cccs1)Nc1ccccc1C(F)(F)F`?
PostGolgi yeast: -5; CYP2C9 inh: 79*; PostGolgi ctrl: 13; CYP2C19 activ: 0.1; CYP2C19 inh: 90*; CYP2C9 act: 0.2

Results for O=S(=O)(NC1CC1)c1ccc(S(=O)(=O)N2CCc3ccccc32)cc1 ?
PostGolgi yeast: -7; CYP2C9 inh: 82*; PostGolgi ctrl: 8; CYP2C19 activ: 0.3; CYP2C19 inh: 72*; CYP2C9 act: 0.2

What do the screens show for `COc1cc(-c2c(C#N)c(=O)[nH]c3c2c(C)nn3-c2ccccc2)ccc1O`?
PostGolgi yeast: 1; CYP2C9 inh: 27; PostGolgi ctrl: 5; CYP2C19 activ: 0.9; CYP2C19 inh: 5; CYP2C9 act: 0.7

Results for COC(=O)Oc1c(Br)c(=O)oc2ccccc12 ?
PostGolgi yeast: -2; PostGolgi ctrl: 1
